Experimental data: the supplement of paper PMC11732987, “Enantioselective OTUD7B fragment discovery through chemoproteomics screening and high-throughput optimisation” (Communications Chemistry, 2025)

How the values were obtained:
Assay in all cases: log2 ratio of Biotin-Ahx-Ub-VS probe labelling (fragment/DMSO); higher = less target engagement (more negative = stronger competition), active = hit call of the paper (q ≤ 0.05, log2 ratio ≤ -1)
Conditions in all cases: compound concentration: 200 uM; treatment time: 3 h
[1] = molecular target: USP34 (UniProt Q70CQ2)
Method in brief: (§1)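 Each value is an average log2 ratio of fragment to vehicle, tested by unpaired t-test. The underlying Spectronaut label-free quantities were global-median-normalised, and only proteins with ≥2 unique peptides were included. Triplicate HEK293T lysate samples (495 µg) were exposed to fragment at 200 µM or vehicle for 3 h, then to Biotin-Ahx-Ub-VS at 0.5 µM final for 1 h, before NeutrAvidin enrichment of labelled DUBs, LysC and trypsin digestion, and diaPASEF LC-MS/MS.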

[2] = molecular target: T1, USP36 (UniProt Q9P275)
T1 sequence (whole entry): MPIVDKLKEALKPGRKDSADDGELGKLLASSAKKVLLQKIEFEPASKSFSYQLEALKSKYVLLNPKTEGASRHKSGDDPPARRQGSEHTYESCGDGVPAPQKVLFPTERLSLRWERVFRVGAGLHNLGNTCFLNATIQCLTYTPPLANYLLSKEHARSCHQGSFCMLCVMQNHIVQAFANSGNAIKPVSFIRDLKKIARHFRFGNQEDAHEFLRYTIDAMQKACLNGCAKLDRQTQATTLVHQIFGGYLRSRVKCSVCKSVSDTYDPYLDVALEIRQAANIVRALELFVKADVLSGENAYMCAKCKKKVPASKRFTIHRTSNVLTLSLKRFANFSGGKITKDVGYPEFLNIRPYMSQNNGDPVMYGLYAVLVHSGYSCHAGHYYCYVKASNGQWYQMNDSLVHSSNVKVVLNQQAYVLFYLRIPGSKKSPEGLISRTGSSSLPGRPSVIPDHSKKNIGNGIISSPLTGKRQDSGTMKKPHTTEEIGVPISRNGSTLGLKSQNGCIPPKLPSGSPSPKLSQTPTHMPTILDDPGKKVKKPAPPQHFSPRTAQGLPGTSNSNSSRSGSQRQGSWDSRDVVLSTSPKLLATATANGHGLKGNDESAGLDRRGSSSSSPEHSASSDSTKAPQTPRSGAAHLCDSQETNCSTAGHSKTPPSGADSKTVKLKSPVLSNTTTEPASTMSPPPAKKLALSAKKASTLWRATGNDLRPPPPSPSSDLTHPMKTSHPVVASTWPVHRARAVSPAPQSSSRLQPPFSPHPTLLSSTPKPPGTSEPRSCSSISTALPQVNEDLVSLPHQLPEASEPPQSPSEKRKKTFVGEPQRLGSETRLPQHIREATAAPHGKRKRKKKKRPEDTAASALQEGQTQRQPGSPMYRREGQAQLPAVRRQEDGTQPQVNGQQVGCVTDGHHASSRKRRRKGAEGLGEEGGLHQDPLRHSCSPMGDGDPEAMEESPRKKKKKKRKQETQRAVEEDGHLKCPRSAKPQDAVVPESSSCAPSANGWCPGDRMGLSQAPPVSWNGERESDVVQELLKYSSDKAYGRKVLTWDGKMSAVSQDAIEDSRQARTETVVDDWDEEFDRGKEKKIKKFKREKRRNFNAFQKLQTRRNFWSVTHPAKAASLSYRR
Method in brief: as §1

[3] = molecular target: T2, USP38 (UniProt Q8NB14)
T2 sequence (whole entry): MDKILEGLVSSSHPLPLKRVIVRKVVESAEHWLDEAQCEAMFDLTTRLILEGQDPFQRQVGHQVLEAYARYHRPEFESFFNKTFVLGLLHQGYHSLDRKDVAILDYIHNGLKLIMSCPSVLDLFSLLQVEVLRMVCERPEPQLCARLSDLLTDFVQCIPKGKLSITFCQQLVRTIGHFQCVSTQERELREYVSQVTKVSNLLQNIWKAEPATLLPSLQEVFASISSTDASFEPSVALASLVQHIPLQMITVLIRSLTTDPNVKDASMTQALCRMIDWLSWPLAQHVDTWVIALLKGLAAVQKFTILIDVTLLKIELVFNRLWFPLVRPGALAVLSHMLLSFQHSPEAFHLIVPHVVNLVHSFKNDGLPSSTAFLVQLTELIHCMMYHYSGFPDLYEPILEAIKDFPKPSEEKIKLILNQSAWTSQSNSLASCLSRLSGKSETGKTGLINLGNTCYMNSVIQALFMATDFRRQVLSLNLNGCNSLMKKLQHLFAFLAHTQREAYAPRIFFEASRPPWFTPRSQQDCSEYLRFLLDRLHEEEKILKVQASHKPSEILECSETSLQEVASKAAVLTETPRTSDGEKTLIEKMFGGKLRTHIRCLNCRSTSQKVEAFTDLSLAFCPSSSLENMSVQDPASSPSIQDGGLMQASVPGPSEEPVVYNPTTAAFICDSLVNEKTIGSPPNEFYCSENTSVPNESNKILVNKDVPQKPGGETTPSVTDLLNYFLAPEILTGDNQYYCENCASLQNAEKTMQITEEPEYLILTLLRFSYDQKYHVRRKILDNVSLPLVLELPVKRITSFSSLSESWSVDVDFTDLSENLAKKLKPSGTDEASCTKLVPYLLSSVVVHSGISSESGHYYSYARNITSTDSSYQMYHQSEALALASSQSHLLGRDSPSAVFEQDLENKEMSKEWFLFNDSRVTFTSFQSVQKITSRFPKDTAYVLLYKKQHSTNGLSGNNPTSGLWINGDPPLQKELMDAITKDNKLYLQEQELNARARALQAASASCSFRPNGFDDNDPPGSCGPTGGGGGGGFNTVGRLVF
Method in brief: as §1

[4] = molecular target: T3, USP39 (UniProt Q53GS9)
T3 sequence (whole entry): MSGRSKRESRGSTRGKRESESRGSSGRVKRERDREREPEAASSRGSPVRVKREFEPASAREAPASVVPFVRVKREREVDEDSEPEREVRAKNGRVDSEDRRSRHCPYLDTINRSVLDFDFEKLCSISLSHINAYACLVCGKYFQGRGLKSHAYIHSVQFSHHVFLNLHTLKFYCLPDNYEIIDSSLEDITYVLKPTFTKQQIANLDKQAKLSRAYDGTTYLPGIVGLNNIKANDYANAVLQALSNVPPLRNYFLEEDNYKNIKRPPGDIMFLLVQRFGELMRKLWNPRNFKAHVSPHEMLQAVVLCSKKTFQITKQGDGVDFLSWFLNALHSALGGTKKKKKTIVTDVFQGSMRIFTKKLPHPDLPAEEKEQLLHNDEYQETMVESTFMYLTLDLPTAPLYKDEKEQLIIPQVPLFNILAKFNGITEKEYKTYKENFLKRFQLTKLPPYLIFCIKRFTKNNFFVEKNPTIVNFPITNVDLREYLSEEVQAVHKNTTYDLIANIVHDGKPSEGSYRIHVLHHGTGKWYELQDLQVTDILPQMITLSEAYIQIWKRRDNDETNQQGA
Method in brief: as §1

[5] = molecular target: T4, USP4 (UniProt Q13107)
T4 sequence (whole entry): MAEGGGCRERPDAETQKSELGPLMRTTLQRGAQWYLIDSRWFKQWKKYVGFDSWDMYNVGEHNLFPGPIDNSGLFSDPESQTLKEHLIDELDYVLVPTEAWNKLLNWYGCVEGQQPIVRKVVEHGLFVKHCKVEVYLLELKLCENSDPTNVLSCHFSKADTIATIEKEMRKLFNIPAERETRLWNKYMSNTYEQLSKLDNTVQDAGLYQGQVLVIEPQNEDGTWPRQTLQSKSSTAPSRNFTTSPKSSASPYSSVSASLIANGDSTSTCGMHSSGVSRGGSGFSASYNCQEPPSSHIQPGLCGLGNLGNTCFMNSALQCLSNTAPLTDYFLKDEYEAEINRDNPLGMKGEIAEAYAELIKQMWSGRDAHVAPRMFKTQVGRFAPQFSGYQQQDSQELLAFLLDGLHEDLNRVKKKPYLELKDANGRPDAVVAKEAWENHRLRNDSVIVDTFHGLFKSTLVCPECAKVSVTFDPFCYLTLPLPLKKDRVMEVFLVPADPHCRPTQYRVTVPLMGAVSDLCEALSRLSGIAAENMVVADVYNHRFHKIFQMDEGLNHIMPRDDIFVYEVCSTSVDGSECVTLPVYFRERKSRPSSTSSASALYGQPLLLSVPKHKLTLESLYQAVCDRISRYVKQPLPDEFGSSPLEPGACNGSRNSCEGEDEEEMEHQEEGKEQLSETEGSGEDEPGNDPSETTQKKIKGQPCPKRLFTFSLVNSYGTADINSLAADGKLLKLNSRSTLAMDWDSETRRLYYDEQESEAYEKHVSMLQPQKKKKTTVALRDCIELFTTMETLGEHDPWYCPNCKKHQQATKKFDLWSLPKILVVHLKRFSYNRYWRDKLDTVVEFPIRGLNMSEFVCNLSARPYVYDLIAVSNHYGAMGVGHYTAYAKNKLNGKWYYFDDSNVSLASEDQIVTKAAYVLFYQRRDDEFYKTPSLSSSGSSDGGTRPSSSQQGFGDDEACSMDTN
Method in brief: as §1

Measured: log2 ratio of Biotin-Ahx-Ub-VS probe labelling

Sequence of USP34 (Q70CQ2 whole entry, the tested form may be a part): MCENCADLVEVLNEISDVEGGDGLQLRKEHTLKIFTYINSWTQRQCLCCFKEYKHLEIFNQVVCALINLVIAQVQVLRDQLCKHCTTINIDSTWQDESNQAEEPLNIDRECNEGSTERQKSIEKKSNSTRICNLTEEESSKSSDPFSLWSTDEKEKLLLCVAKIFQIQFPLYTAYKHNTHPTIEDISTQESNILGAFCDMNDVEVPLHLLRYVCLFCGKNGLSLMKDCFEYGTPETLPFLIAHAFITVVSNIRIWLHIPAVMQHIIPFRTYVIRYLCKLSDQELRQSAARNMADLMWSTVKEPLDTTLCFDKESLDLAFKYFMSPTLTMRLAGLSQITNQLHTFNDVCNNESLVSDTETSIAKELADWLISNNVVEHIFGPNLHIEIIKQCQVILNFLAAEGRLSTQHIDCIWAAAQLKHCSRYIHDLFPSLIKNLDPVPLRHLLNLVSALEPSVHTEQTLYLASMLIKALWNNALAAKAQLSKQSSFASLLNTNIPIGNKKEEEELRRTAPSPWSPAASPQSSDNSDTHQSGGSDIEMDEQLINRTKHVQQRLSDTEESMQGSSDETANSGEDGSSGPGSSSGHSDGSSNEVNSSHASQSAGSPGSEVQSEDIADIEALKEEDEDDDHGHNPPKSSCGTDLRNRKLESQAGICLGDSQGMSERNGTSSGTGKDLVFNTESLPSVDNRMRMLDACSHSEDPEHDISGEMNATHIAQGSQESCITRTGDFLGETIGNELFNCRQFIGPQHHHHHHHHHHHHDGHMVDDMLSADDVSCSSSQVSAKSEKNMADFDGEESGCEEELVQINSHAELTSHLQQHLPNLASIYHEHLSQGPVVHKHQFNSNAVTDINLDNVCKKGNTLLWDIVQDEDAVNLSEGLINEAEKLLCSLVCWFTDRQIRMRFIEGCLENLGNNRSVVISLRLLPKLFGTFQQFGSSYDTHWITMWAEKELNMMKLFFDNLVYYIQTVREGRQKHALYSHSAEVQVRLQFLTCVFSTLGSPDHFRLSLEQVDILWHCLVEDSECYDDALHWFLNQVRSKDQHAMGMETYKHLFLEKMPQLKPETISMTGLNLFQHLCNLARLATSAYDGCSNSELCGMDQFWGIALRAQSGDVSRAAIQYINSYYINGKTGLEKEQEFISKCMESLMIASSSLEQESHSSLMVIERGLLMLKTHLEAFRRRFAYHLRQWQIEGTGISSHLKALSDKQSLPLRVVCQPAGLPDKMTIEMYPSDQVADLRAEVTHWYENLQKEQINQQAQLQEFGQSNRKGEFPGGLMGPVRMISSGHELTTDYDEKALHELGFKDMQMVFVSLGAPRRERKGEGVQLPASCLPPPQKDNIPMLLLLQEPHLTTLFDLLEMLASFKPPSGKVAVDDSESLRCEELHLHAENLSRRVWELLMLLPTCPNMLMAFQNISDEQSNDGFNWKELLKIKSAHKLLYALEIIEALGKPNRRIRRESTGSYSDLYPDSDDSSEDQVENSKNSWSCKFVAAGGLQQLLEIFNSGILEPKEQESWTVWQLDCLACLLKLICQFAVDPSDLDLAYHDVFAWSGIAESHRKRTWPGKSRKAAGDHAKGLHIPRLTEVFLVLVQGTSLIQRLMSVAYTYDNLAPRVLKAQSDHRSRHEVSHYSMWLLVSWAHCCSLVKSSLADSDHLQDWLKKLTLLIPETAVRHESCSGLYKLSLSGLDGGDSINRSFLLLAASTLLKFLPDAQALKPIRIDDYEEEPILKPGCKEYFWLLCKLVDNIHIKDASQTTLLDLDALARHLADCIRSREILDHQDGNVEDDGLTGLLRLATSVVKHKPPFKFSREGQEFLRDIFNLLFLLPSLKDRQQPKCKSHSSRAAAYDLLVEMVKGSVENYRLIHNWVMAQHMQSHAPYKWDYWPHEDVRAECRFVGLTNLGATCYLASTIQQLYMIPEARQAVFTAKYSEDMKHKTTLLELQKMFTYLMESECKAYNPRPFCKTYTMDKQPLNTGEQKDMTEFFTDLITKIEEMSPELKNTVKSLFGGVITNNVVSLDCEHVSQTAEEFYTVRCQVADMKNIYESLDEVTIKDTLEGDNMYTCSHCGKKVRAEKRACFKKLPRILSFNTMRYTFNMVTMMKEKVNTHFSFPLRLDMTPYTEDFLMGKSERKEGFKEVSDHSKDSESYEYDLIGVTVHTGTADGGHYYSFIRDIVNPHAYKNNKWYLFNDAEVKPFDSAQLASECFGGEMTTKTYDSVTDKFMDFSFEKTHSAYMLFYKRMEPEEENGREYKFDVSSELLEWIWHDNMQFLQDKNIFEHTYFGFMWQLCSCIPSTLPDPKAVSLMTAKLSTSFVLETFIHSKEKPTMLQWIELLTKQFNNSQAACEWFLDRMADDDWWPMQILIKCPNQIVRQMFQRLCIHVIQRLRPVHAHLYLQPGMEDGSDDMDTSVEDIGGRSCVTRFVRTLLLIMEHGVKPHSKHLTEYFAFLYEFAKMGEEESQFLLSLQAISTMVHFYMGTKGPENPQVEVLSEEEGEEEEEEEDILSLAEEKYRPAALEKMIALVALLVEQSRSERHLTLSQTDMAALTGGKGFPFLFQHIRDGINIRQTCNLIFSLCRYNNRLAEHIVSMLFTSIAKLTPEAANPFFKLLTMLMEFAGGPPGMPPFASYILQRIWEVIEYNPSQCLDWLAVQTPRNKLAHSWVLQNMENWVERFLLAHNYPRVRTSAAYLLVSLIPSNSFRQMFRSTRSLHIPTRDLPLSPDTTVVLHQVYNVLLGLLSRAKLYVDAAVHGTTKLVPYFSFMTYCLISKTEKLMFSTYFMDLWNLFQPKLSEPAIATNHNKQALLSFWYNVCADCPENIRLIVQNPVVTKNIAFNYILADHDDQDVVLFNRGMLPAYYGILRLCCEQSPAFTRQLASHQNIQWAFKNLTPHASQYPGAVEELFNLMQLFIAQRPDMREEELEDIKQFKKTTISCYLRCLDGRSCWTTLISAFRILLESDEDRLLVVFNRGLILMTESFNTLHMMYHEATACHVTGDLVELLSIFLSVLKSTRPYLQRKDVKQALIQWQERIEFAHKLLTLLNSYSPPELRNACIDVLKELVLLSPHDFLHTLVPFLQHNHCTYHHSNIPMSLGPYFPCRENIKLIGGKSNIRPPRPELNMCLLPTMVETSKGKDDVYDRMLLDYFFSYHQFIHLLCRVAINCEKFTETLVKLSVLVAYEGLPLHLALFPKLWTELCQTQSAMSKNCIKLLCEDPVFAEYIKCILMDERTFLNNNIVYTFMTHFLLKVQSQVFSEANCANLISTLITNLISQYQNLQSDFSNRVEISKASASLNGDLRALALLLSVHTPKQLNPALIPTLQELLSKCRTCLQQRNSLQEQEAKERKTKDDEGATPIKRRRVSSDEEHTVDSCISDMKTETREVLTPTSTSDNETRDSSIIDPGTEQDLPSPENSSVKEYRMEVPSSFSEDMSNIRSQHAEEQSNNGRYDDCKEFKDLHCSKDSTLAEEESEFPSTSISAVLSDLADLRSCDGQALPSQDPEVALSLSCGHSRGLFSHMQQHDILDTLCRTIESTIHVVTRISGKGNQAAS

Cc1cccc(NC(=O)[C@@H]2CCCN2C(=O)CCl)n1
inactive: [1] 0.0425 | [2] -0.0946 | [3] -0.0719 | [4] 0.179 | [5] -0.0817
